HCV inh: qHTS Assay for Inhibitors of Hepatitis C Virus (HCV) | Huh7.5.1 HCVcc-Cre infection, luciferase reporter, 44 h | Potency, µM (doses to about 41.8 µM), usual class: inhibitors | 340,000 compounds, 3.4% hits | AID 651820, 2012
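Whole-lifecycle infectious HCVcc-Cre system; cells 1,000/well, compound then virus (~0.5 moi) added 4 h after plating, 44 h culture. Luciferase read 15 sec following 15 min substrate incubation, room temp.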
Pf growth 48h: Primary qHTS for delayed death inhibitors of the malarial parasite plastid, 48 hour incubation; 310,000 compounds, 5.9% hits; Potency, µM (top dose mostly 28.7 µM), actives largely listed as inhibitors; P. falciparum luciferase growth in erythrocytes, 48 h
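Parasite viability was followed by luminescence of a genomically integrated firefly luciferase. Cultures held 0.1% parasitemia at 2% hematocrit (final), incubated under 5% CO2 at 37 C.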
Pf growth 96h: Primary qHTS for delayed death inhibitors of the malarial parasite plastid, 96 hour incubation | P. falciparum luciferase reporter growth, 96 h | Potency, µM (doses to about 28.7 µM), hits mostly inhibitors | 320,000 compounds, 6.9% hits | AID 504834, 2011
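Cell-based qHTS: luciferase-tagged P. falciparum in erythrocytes (2% hematocrit, 0.05% parasitemia final) incubated with compounds for 96 hours, 37 C, 5% CO2; luciferase detection reagent then added and luminescence measured.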
VACV mCherry inh: qHTS for Stage-Specific Inhibitors of Vaccinia Orthopoxvirus: mCherry Reporter Primary qHTS; Vaccinia virus mCherry reporter infection, fluorescence; Potency, µM (top dose mostly 36.5 µM), usual class: inhibitors; 310,000 compounds, 0.63% hits; calls by dose curve; tested in A549 cells; note: nearly all actives have a fitted effect of over 35% in size
VACV Venus inh: qHTS for Stage-Specific Inhibitors of Vaccinia Orthopoxvirus: Venus Reporter Primary qHTS; AID 720580, 2013; 330,000 compounds, 0.46% hits; Potency, µM (doses to about 36.5 µM), usual class: inhibitors; Vaccinia virus Venus reporter expression, fluorescence; calls by dose curve; tested in A549 cells; note: nearly all actives have a fitted effect of over 30% in size
NS1 function inh: qHTS Assay for Inhibitors of Influenza NS1 Protein Function | Potency, µM (top dose mostly 46.1 µM) | 270,000 compounds, 0.4% hits; calls by dose curve; note: actives are rising curves; nearly all actives have a fitted effect of over 50% in size
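Growth recovery, yeast-based: influenza A NS1 expressed in S. cerevisiae causes slow growth, and suppressors are detected by OD600. The parent strain without NS1 is used as positive control.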
Hits are given with their value; 0 = inactive; ? = inconclusive; - = not tested or not shown; [ ] = dose if it differs, or a comment. Most compounds without a hit are left out; they make up all but 11% or so of the library. Unless noted, calls come from the whole dose curve; as a rule, active = well fitted inhibition curve with a large enough effect; inconclusive = small, poorly fitted or top-dose-only effect, or another doubt; inactive = no such curve, though single readings can be large or run the other way.

SMILES	HCV inh	Pf growth 48h	Pf growth 96h	VACV mCherry inh	VACV Venus inh	NS1 function inh
c1ccc(Nc2nc3ccccc3[nH]2)nc1	0	?	?	0	0	0
Cn1c(=O)c2c(nc(CN3CCN(C(c4ccccc4)c4ccccc4)CC3)n2CCCO)n(C)c1=O	0	2.9µM	0	0	0	0
CC1(C(=O)NC2CCCCCC2)CCN1C(=O)C1(c2ccccc2)CC1 (stereo not given)	-	-	-	0	0	-
O=C(CSc1nc(N2CCOCC2)nc(N2CCOCC2)n1)Nc1ccc([N+](=O)[O-])cc1	?	?	0	0	0	0
CCOC(=O)c1c(-c2ccccc2)oc2ccc(OC)cc12	11µM	0	-	-	0	0
COc1ccc(Cl)cc1NC(=S)NCCCN1CCCC1=O	0	0	0	0	0	-
COc1cc(C(=O)Nc2ccc(NC(=O)c3cccc(Cl)c3)nc2)cc(OC)c1OC	3.98µM	2.62µM	0	?	0	0
CCCCCCCCNC(=O)c1cnsn1	0	0	0	0	0	0
COc1ccc([N+](=O)[O-])cc1Nc1c2ccccc2nc2ccccc12	?	12µM	17µM	-	-	0
CCC(C)(C)n1nnnc1CN1CCC(n2c(C)nc3cc(C(F)(F)F)ccc32)CC1	0	?	0	-	0	0
COc1cc(OC)cc(C(=O)N2CCN(C(=O)c3cccnc3)CC2)c1	0	?	14.7µM	-	-	0
C=CCn1c(-c2ccc([N+](=O)[O-])cc2)n[nH]c1=S	0	0	2.3µM	0	0	0
CCCCCC(=O)Nc1cccc(C2=NOC3(C2)C[C@H](C(N)=O)N(C(=O)c2ccccc2C(=O)c2ccccc2)C3)c1 (stereo not given in full)	?	9.3µM	?	?	0	0
COC(=O)c1c(NC(=O)CN2CCC3(O)CCCCC3C2c2ccc(OC)cc2OC)sc(C)c1C (stereo not given)	?	12µM	0	0	0	0
O=C(NCc1ccccc1)/C(=C/c1ccc(OC(F)F)cc1)c1ccccc1	22.4µM	0	?	0	?	0
CN(Cc1nc(CC2CC2)no1)CC12CC3CC(CC(C3)C1)C2	0	0	?	0	0	0
CCOC(=O)C1[C@H]2C(=O)N(C(C)c3ccc(OC)cc3)C[C@]23C=C[C@H]1O3 (stereo not given in full)	0	0	?	-	-	0
CCOC(=O)C(NCCc1ccccc1)(NC(=O)CC)C(F)(F)F (stereo not given)	0	0	?	0	0	0
COc1ccc(CCNC(=O)CN(c2cccc([N+](=O)[O-])c2)S(C)(=O)=O)cc1	0	0	0	0	0	0
CCN(CC)S(=O)(=O)c1ccc(N2CCN(c3cccc(OC)c3)CC2)c([N+](=O)[O-])c1	?	?	9.28µM	0	0	0
O=C(c1ccco1)N1CCCC(c2nc3c(nnn3Cc3cccc(Cl)c3)c(=O)[nH]2)C1 (stereo not given)	0	?	0	0	0	0
Cc1nn(C)c(C)c1/C=N/NC(=O)CCn1cc([N+](=O)[O-])cn1	0	0	0	0	0	0
N#Cc1ccccc1S(=O)(=O)N1CCCC(c2nc3c(nnn3Cc3cccc(Cl)c3)c(=O)[nH]2)C1 (stereo not given)	-	-	-	0	0	-
CC(CNC(=O)CCn1c(=O)c2cccn2c2ccc(F)cc21)c1ccccc1 (stereo not given)	?	?	13µM	0	0	0
CCN(CC)S(=O)(=O)c1cccc(C(=O)Nc2ccccc2C(=O)Nc2ccc(Cl)cc2)c1	-	-	-	0	0	-
SMILES	HCV inh	Pf growth 48h	Pf growth 96h	VACV mCherry inh	VACV Venus inh	NS1 function inh
COC(=O)c1c(C)cc(C)n2c1nc1ccccc12	?	0	7.38µM	-	?	0
S=C(Nc1cccc2ccccc12)N1CCN(c2ncccn2)CC1	0	0	?	-	0	0
CCOC(=O)c1sc2nc(N3CCOCC3)c3c(c2c1N)CCN(Cc1ccccc1)C3	0	?	9.28µM	?	?	0
CCOC(=O)c1c(-c2ccccc2)oc2ccc(OCC(O)CNCCN(C)C)cc12 (stereo not given)	?	2.1µM	?	11µM	?	0
CN(C)c1nc(N/N=C/c2ccccc2O)nc(Nc2ccc(F)cc2)n1	?	3.7µM	0	7.9µM	?	-
CN(C(=O)c1sc2nc(N3CCOCC3)c3c(c2c1N)CCCC3)c1ccccc1	11.2µM	?	0	0	0	-
O=C(NC1CCN(Cc2ccc(F)cc2)CC1)c1ccccc1	0	0	0	0	0	0
CC(=O)Nc1ccc(S(=O)(=O)N2Cc3cnnn3-c3ccccc3C2C#N)cc1 (stereo not given)	0.32µM	-	-	0	0	-
COc1ccc(C(=O)C2CCCN(C(=O)CSC)C2)cc1OC (stereo not given)	0	0	13µM	-	-	0
COc1cccc(C2CCCN2Cc2nc(-c3cnccn3)no2)c1 (stereo not given)	0	13µM	0	-	-	0
Cc1noc(C)c1C(=O)OC(C)C(=O)c1c[nH]c2ccccc12 (stereo not given)	-	-	-	0	0	-
C=CCNCCOCCOc1ccc(C)cc1Br	?	0	0	?	?	0
O=C(O)CCC(=O)Nc1ccc(-n2ccc(C(F)(F)F)n2)cc1	0	1.65µM	0	0	0	0
COc1ccc(CCNC(=O)CCCCn2c(=O)c3ccccc3n(CC(=O)Nc3c(C)cccc3C)c2=O)cc1OC	-	-	-	0	0	-
CCN(CC)S(=O)(=O)c1ccc(NN)nc1	0	0	?	0	0	-
CCOc1ccc(-c2nnn(CC(=O)Nc3cc(OC)ccc3OC)n2)cc1OCC	0	?	0	?	0	0
CC(=O)c1ccc(NC(=S)NC(C)c2ccc(Cl)cc2Cl)cc1 (stereo not given)	0	2.33µM	?	0	0	-
Cc1ccc2nc(SCC(=O)c3c[nH]c4ccccc34)[nH]c2c1	0	2.9µM	?	0	0	0
CCOC(=O)c1c(C)n(C)c2ccc(OC(=O)c3ccoc3)cc12	?	0	?	0	0	0
NC(=O)C1CCN(c2oc(-c3ccc(F)cc3)nc2S(=O)(=O)c2ccccc2)CC1	0	10µM	?	-	-	-
CC(C)Oc1ccccc1/C=N/NC(=O)C1CC1	0	-	-	0[7.34 µM]	0[7.34 µM]	-
O=[N+]([O-])c1ccc(Cl)cc1Sc1nc2ccccc2o1	?	8.28µM	0	0	0	0
COCCNC(=O)c1c(N)n(Cc2ccco2)c2nc3ccccc3nc12	0	13.1µM	13.1µM	0	0	0
O=C(/C=C/c1c(F)cccc1Cl)c1ccc(O)cc1	11µM	0	?	-	-	0
Cc1ccc(CNCC2CCCO2)o1 (stereo not given)	0	0	13.1µM	-	-	0
O=C(Cc1csc(NC(=O)Nc2cccc(Cl)c2)n1)NCc1cccnc1	0	0	0	0	0	-

Screening data deposited in PubChem by National Center for Advancing Translational Sciences (NCATS).
